HTR2A ag: mouse HTR2A agonism via beta-arrestin recruitment; CHO-K1 mHTR2A beta-arrestin complementation, luminescence; percent of 30 µM serotonin response; actives 0.66% (n = 360,000); AID 624169; activation, % at 7.6 µM;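 active = activation above a run cutoff, the mean activation of all tested compounds plus 3 SD, cut at about 14% in these data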;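 note: 0% = plate median of compound wells and 100% = 30 µM serotonin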
NOD2 RIPK2 PPI: blocks binding of human NOD2 to RIPK2; O43353; CHO BLA complementation NOD2-RIPK2, CCF4 ratio; inhibition, % at 4.98 µM; actives 0.38% (n = 360,000); AID 624267; in the data active = inhibition above about 21%;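 note: 0% = vehicle only and 100% = reference blocker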
TLR4-MyD88 BLA: inhibitors of human TLR4-MyD88 binding. O00206+Q99836. inhibition, % at 8.4 µM. actives 0.18% (n = 200,000). HeLa CL3-4 TLR4/MyD88 BLA complementation, FRET ratio; in the data active = inhibition above about 25%;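 note: 0% = vehicle and 100% = reference inhibitor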
TLR9-MyD88 block: TLR9-MyD88 interaction inhibition. CHO BLA complementation TLR9-MyD88, CCF4 FRET ratio. inhibition, % at 4.98 µM. actives 0.21% (n = 340,000);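 active = inhibition above the mean over all tested compounds plus 3 SD, cut at about 21% in these data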;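 note: 0% = DMSO only wells and 100% = clavulanate BLA inhibitor control wells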
Rtt109 HAT inh: inhibitors of Candida albicans Rtt109/Vps75 histone acetyltransferase; Q5AAJ8; purified Rtt109/Vps75, ThioGlo CoA-SH fluorescence, 4 h; inhibition, % at 34.9 µM; actives 0.16% (n = 330,000);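 active = inhibition of at least 50% in every replicate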
LANA-H2A inh: blocks KSHV LANA binding to histone H2A/H2B; Q9QR71; cell-free LANA-H2A/H2B peptide, fluorescence polarization; inhibition, % (test concentration not listed); actives 0.6% (n = 320,000); AID 2629; in the data active = inhibition mostly above about 10%, no sharp cut-off; inactive = mostly below about 6.7%
NOD2-RIPK2 conf: confirmation of human NOD2-RIPK2 interaction inhibitors | shares compounds with NOD2 RIPK2 PPI | CHO cells, NOD2-RIPK2 BLA complementation, CCF4 FRET | inhibition, % at 4.98 µM | actives 70% (n = 1,200) | AID 624370;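 active = mean inhibition across replicates above a set limit taken from the earlier primary screen, cut at about 21% in these data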;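 note: 0% = DMSO-only wells and the high end = clavulanate BLA-blocked wells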
BLA counter: hits BLA reporter in NOD2-RIPK2 inhibitor counterscreen | shares compounds with NOD2 RIPK2 PPI | CHO BLA reporter, CCF4 FRET ratio | inhibition, % at 4.98 µM | actives 57% (n = 1,200);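 active = mean inhibition above the low-control mean inhibition plus three low-control SD, cut at about 11% in these data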;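 note: 0% = DMSO only wells and 100% = clavulanate high control wells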
An asterisk follows results filed as active; / = no result given. In the library only some 1.8% were active in any assay of this set; here they are far more common.

SMILES	HTR2A ag	NOD2 RIPK2 PPI	TLR4-MyD88 BLA	TLR9-MyD88 block	Rtt109 HAT inh	LANA-H2A inh	NOD2-RIPK2 conf	BLA counter
CNC(=O)c1nnsc1S(=O)(=O)c1ccc(Cl)cc1	-2.6	85.5*	12.7	41.0*	2.3	/	80.0*	9.1
CCCCCNC(=O)C(c1ccncc1)n1c(=O)c(-c2cc3ccccc3[nH]2)nc2ccccc21 (stereo unspecified)	-0.6	50.1*	/	/	/	/	50.6*	68.7*
CCOC(=O)C1CCN(S(=O)(=O)c2ccc3c4c(cccc24)C(=O)N3CC)CC1	1.8	23.6*	/	-1.1	-7.3	0.6	24.0*	23.6*
CN(C)c1ccc(/C=C/c2cccc[n+]2[O-])cc1	-3.2	26.4*	/	/	-49.4	-2.8	-24.3	8.1
C#CCOCCOCCOCCNc1nc(N2CCN(C(=O)CCCCCCCCCCNC(=O)Cn3cc(C[C@@H](C)O)nn3)CC2)nc(N2CCN(C(=O)CCCCCCCCCCNC(=O)Cn3cc(C[C@@H](C)O)nn3)CC2)n1	-1.4	-1.2	/	-6.3	5.3	2.2	/	/
Cc1ccc(CNC(=O)Nc2ccc3c(c2)N(C)C(=O)CS3)cc1	-4.9	27.2*	3.9	0.1	-11.8	-1.5	-2.6	-4.2
CCCCNc1c(-c2ccc(SC3CCCCC3)c(OC)c2)nc2ccc(C)cn12	-1.7	11.7	/	-4.9	-25.0	0.8	/	/
C=C1CC2(OC1=O)c1ccccc1CCc1ccccc12	-1.1	83.8*	/	15.6	-2.6	/	89.6*	25.2*
CCCCn1c(=O)[nH]c(=O)c2c1nc(Cn1ncc(Cl)c(Cl)c1=O)n2CCC	11.3	40.4*	/	16.1	4.5	-9.0	55.4*	12.6*
Cc1[nH]nc(-c2cccnc2)c1N=NN(C)C	-5.2	36.5*	/	15.0	-3.3	/	18.8	-1.4
Cc1ccc(C(=O)NCC(=O)N(C)Cc2cccc(F)c2)s1	3.5	-7.9	/	10.4	-1.0	/	/	/
CCCn1c2c(c(=N)c3c1CCC3)CCC2	2.8	-0.6	/	-11.9	2.5	-21.6	/	/
COC(=O)/C(C#N)=C/c1ccc(-c2ccc(S(N)(=O)=O)cc2)o1	-6.9	-19.4	/	-6.6	-6.5	6.6	/	/
CC(=O)Oc1ccc2cc(-c3cccnc3)c(=O)oc2c1	3.1	30.5*	/	8.6	-267.6	/	29.6*	44.6*
CC(C)CNC(=O)CC(c1ccccc1)c1ccccc1	1.5	-3.0	-3.3	-0.1	-2.7	-13.0	/	/
COc1ccc(O)c(/C=N/NC(=O)c2cccc(N3CCCC3=O)c2)c1	1.0	-2.0	/	-0.3	-3.5	1.5	/	/
CCCC(/C=C/c1ccc(OC(C)=O)cc1)=C1/c2ccccc2C(=O)N1c1ccccc1	-8.2	25.2*	/	12.8	-4.1	-4.8	20.2	28.1*
Fc1ccc(/C=C2\CCCC3=C2Nc2ncnn2C3c2ccc(F)cc2)cc1 (stereo unspecified)	5.4	25.8*	-9.8	4.9	-0.9	-2.3	10.6	13.9*
CC(=O)Oc1ccc(C#C/C=C2\c3ccccc3C(=O)N2c2ccccc2)cc1	0.9	3.8	/	3.6	0.0	12.0	/	/
CC1(C)NC(=O)N(CC(O)CN2CCOCC2)C1=O (stereo unspecified)	1.6	-3.2	10.7	4.7	-5.9	1.8	/	/
Cc1ccc(CC(NC(=O)c2ccccc2)C(=O)NC(CC(C)C)C(=O)O)cc1 (stereo unspecified)	-1.4	58.8*	11.2	10.6	-18.3	-2.4	-2.0	1.3
CC(C)NS(=O)(=O)c1ccc(OCC(=O)N2CCN(c3ccccc3)CC2)cc1	-0.3	67.8*	7.4	1.6	-6.1	1.9	-5.9	-2.5
CC(C)(C)OC(=O)[C@H](Cc1ccccc1)NC(=O)c1ncn2c1c(=O)[nH]c1ccc(Br)cc12	-2.5	-9.2	/	6.9	/	/	/	/

Source: PubChem
